Screens: PubChem BioAssay, National Center for Advancing Translational Sciences (NCATS)
Compounds with a hit are over-represented: about 3.1% of the library has one in this group of screens.
EPAC1 ag val: validation of human EPAC1 agonists; O95398; EPAC1 Rap1b BODIPY-GDP exchange, fluorescence; Potency, µM, for the others: max response, positive = active, actives largely listed as activators; 16,000 compounds, 1% hits; AID 1645883; further: nearly all actives have a fitted effect of over 70% in size
Target sequence (O95398 whole entry, looked up): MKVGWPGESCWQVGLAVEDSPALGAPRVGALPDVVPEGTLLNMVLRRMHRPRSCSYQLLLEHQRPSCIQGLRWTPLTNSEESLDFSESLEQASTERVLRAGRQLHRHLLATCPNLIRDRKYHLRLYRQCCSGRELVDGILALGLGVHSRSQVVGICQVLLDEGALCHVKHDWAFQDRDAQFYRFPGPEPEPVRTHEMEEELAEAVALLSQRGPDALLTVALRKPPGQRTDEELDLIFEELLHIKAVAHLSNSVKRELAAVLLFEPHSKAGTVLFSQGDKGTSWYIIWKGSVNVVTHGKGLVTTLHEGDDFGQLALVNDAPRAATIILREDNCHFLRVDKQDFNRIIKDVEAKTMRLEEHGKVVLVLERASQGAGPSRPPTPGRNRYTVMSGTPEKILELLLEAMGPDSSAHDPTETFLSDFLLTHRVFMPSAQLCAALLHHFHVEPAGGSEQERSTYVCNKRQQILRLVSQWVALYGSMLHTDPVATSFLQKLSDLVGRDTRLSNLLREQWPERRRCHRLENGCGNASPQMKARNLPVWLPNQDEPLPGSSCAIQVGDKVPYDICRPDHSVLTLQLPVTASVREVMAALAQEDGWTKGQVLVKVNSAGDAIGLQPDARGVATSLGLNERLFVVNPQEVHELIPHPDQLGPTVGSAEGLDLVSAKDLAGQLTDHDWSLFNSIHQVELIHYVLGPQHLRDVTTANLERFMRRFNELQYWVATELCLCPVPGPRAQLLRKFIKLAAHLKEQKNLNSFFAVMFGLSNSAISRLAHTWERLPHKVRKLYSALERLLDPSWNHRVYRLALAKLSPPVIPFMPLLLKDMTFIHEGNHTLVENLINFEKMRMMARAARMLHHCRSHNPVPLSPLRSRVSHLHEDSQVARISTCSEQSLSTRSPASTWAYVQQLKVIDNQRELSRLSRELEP
EPAC2 ant val: validation of human EPAC2 antagonists. Q8WZA2. 16,000 compounds, 1.7% hits. EPAC2 Rap1B BODIPY-GDP exchange, fluorescence. Potency, µM (doses to about 112 µM), for the others: at the highest dose activity, negative = inhibition, usual class: inhibitors;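 further: 100% = activation by cAMP agonist control; nearly all actives have a fitted effect of over 40% in size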
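Fluorescent exchange read-out: 100 nM EPAC2 with 250 nM RAP1B–BODIPY-GDP and 50 uM GDP; BODIPY-GDP release lowers fluorescence. Read at 480/540 nm every 5 min for 30 min at room temperature; normalized to 6.5 mM cAMP.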
The depositor's hits bear a star; u = inconclusive; ! = repeats disagree; [ ] = another dose, or the depositor's remark. The call rests on the fitted dose curve; in most records, active means well fitted curve in the direction sought with a large enough effect; inconclusive means small, poorly fitted or top-dose-only effect, or another doubt; inactive means no such curve, though single readings can be large; an effect the other way counts as inactive or inconclusive. Unless noted, on the % scale 0 is the no-effect control and ±100 the full control effect; potency means the concentration at half of the fitted maximal effect.

SMILES | EPAC1 ag val | EPAC2 ant val
O=C(c1cccc(F)c1)N1CCC[C@@]2(CCN(c3cccc(-c4ccccc4)c3)C2)C1 | -39% | -28%
Nc1ccc(O)cc1 | 8% | u
Cc1nc2ccccn2c(=O)c1CCN1CCC(C(=O)c2ccc(F)cc2)CC1 | 1% | -9%
CC(C)(C)NC(=O)[C@@H]1C[C@@H]2CCCC[C@@H]2CN1C[C@@H](O)[C@H](Cc1ccccc1)NC(=O)[C@H](CC(N)=O)NC(=O)c1ccc2ccccc2n1 | -43% | u
COc1ccc2c(c1)CCc1cnc(-n3ncc(C(=O)N4CCN(CCO)CC4)c3C3CC3)nc1-2 | -7% | -7%
O=C(NCCN1CCOCC1)c1cnn(-c2nccc(-c3ccccc3C(F)(F)F)n2)c1C1CC1 | 3% | -5%
CCCCOc1ccc(CC(=O)NO)cc1 | u | -10%[56.6 µM]
CC(=C\c1ccccc1)/C=C1/SC(=S)N(CC(=O)O)C1=O | -31% | u
CCCCCCCCCCCCCCCC(=O)O[C@H]1[C@@H](O)[C@@H](O)[C@@H]([C@H](NC(=O)[C@@H]2C[C@@H](CCC)CN2C)[C@H](C)Cl)O[C@@H]1SC | -195% | -5%
Cc1cnc(SCc2ccccn2)nc1C1CCCN(C(=O)c2cccc(-c3cccc(F)c3)c2)C1 (stereo unspecified) | 15% | u
COc1cc(-c2noc(C)c2-c2ccc(N(C)C)nc2)cc(OC)c1OC | -2% | u
CC(C)C[C@H]1C(=O)N2CCC[C@H]2[C@]2(O)O[C@](NC(=O)[C@@H]3C=C4c5cccc6[nH]c(Br)c(c56)C[C@H]4N(C)C3)(C(C)C)C(=O)N12 | 112µM*! | -19%
COc1ncc2ncc(=O)n(Cc3cccs3)c2n1 | 3% | -21%
CC(C)=CCc1c(O)cc(O)c2c1O[C@H](c1ccccc1)CC2=O | u | 50µM*
COC(=O)N1CCC2(CCCN(Cc3cc(C(F)(F)F)cc(C(F)(F)F)c3)C2)CC1 | -28% | -25%
CN1CCC(=C2c3ccccc3CCc3cccnc32)CC1 | 6% | 7%
Cc1nc2sccn2c(=O)c1CCN1CCC(=C(c2ccc(F)cc2)c2ccc(F)cc2)CC1 | u | 50µM*!
Cc1ncc2c(c1CNC(=O)c1ccc3c(c1)OCO3)CCN(C(=O)c1cn3ccccc3n1)C2 | 4% | -2%
Nc1ccc(O)c(C(=O)O)c1 | u | 8%
OCC(S)CS (stereo unspecified) | 12% | -16%
O=C(c1cnccn1)N1CCC2(CCCN(C(c3ccccc3)c3ccccc3)C2)CC1 | -34% | u
CC(=O)c1ccc(F)c(-c2cc(C)cc3c2OC(CNC(=O)c2cnc4ccccn4c2=O)C3)c1 (stereo unspecified) | 11% | u
CO/N=C(\C(=O)N[C@@H]1C(=O)N2C(C(=O)O)=C(CSc3nnnn3C)CS[C@H]12)c1csc(N)n1 | -17% | 25%
CC1(COc2ccc(C[C@H]3SC(=O)NC3=O)cc2)CCCCC1 | -14% | u
COc1ccc2c(c1)[C@@]1(C)CCC[C@](C)(CO)C1CC2 (stereo partly specified) | -14% | 45µM*
SMILES | EPAC1 ag val | EPAC2 ant val
O=c1c(-c2ccccc2)nc2cnc(N3CCOCC3)nc2n1-c1ccccc1 | -31% | -17%
COc1ccccc1N1CCN(c2nc(CNC(=O)c3ccccc3F)nc3ccccc23)CC1 | 7% | u
O=c1cnc2cnc(OCc3ccccc3)nc2n1CCc1ccccc1 | u | 22µM*
CN1CCN(c2ncc3nc(-c4cn(C)c5ccccc45)c(=O)n(CCC#N)c3n2)CC1 | 112µM* | 90%
CCn1ccnc1CC1COc2ccccc2O1 (stereo unspecified) | -4% | 35µM*!
CC(=O)N[C@@H](CC(=O)N[C@@H](CCC(=O)O)C(=O)O)C(=O)O | -14% | -7%
CO[C@H]1[C@H](NC(=O)c2cccs2)c2ccccc2C12CCN(Cc1cccn1-c1cccnc1)CC2 | 7% | u
COc1ccc(C(=O)NCC2Cc3cccc(-c4cncnc4)c3O2)c(OC)c1OC (stereo unspecified) | -7% | -18%
CCc1oc2ccccc2c1C(=O)c1cc(Br)c(O)c(Br)c1 | -42% | 45µM*
CCc1oc2ccccc2c1C(=O)c1cc(I)c(O)c(I)c1 | -36% | 63µM*
O=C(c1cccc(F)c1)N1CCC2(CC1)CN(c1cccc(-c3ccccc3)c1)C2 | 89µM* | u
CCC(=O)c1ccc(O)cc1 | -12% | 16%
